How the values were obtained:
Settings in all cases: concentration: 1 μM, replicates: in singlicate; n = 1
[1] = system: ACVR1B
[2] = system: ACVR1
[3] = system: ACVR2A
[4] = system: ACVR2B
[5] = system: ACVRL1
[6] = system: T1, ADCK3
T1 construct: gene CABC1

[7] = system: ADCK4
[8] = system: AKT1
[9] = system: AKT2
[10] = system: AKT3
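Further: KINOMEscan kinase panel screen.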

Structure (SMILES) | %Inh [1] [%] | %Inh [2] [%] | %Inh [3] [%] | %Inh [4] [%] | %Inh [5] [%] | %Inh [6] [%] | %Inh [7] [%] | %Inh [8] [%] | %Inh [9] [%] | %Inh [10] [%]
COc1ccc(Nc2nccc(N3CCC(NS(=O)(=O)c4ccc(NC(C)=O)cc4)C3)n2)cc1 (stereo not drawn) [GSK1379729] | 3 | 34 | 32 | 22 | 8 | 9 | 38 | 0 | 7 | 0
CCC(=O)c1c(-c2ccccc2)c2cc(Cl)ccc2c(=O)n1Cc1cc(S(C)(=O)=O)n(CCC(C)(C)O)n1 | 10 | 2 | 0 | 9 | 17 | 27 | 1 | 0 | 14 | 17
O=C(NCc1cccs1)c1cc(C(=O)c2c(Cl)cccc2Cl)c[nH]1 [GW823670] | 12 | 0 | 0 | 0 | 5 | 0 | 0 | 0 | 0 | 0
Fc1cccc(CSc2nnc(-c3ccc4c(c3)CCO4)o2)c1 | 17 | 0 | 0 | 0 | 0 | 0 | 6 | 12 | 14 | 0
Cc1ccccc1COc1cc(-n2cnc3cc(Cl)ccc32)sc1C(N)=O [GW813349] | 0 | 0 | 10 | 19 | 3 | 12 | 0 | 0 | 3 | 6
Cc1nnc(-c2ccc3ncn(-c4ccc(S(C)=O)cc4)c3c2)o1 (stereo not drawn) | 15 | 0 | 0 | 0 | 9 | 5 | 0 | 0 | 0 | 0
COc1ccc(CNC(=O)NC2CCN(c3ccnc(Nc4ccc(F)cc4)n3)C2)cc1 (stereo not drawn) [GSK1379706] | 0 | 49 | 0 | 5 | 0 | 29 | 48 | 0 | 0 | 0
Cc1c(Cn2c(C)nn3c(=O)cc(N4CCO[C@H](C)C4)nc23)cccc1C(F)(F)F [GSK2373690] | 0 | 2 | 3 | 0 | 0 | 22 | 24 | 0 | 6 | 28
CN(C)c1cc(-c2ccc3c(N)n[nH]c3c2)nc(N)n1 [GSK2219329] | 0 | 0 | 0 | 1 | 0 | 9 | 23 | 0 | 0 | 0
Cc1cccc(-c2cc(-c3c[nH]nc3-c3ccccn3)ccn2)c1 [GW679395] | 0 | 0 | 0 | 3 | 0 | 3 | 22 | 0 | 1 | 0
O=C(Nc1n[nH]c2nc(-c3ccccc3)c(Br)cc12)C1CC1 [SB-708998] | 0 | 21 | 24 | 7 | 21 | 4 | 1 | 7 | 4 | 0
FC(F)(F)c1ccc(-c2ncn(CCCN3CCOCC3)c2-c2ccncc2)cc1 [SB-217780] | 10 | 0 | 0 | 0 | 4 | 1 | 8 | 0 | 0 | 28
Cn1c(=O)c(F)c(Nc2ccc(I)cc2F)c2c(=O)n(OC[C@H](O)CO)cnc21 | 0 | 14 | 29 | 28 | 1 | 21 | 0 | 15 | 0 | 0
COc1cccc(C2=C(Nc3cccc(C(=O)O)c3)C(=O)NC2=O)c1 [SB-390770] | 18 | 15 | 17 | 40 | 4 | 0 | 8 | 2 | 0 | 0
COc1cc2ncn(-c3cc(OCc4ccc(S(C)(=O)=O)cc4)c(C(N)=O)s3)c2cc1OC [GW869979] | 0 | 51 | 0 | 0 | 4 | 31 | 0 | 0 | 0 | 0
Cc1ccc(Oc2ccc(Nc3ncnc4cc[nH]c34)cc2C)cn1 | 27 | 2 | 0 | 0 | 0 | 16 | 0 | 17 | 0 | 0
Nc1n[nH]c2ncc(-c3ccccc3)cc12 [SB-517081] | 0 | 8 | 0 | 5 | 0 | 7 | 19 | 0 | 12 | 0
CCS(=O)(=O)c1ccc(OC)c(Nc2ncc(-c3ccc(F)cc3)o2)c1.Cl [GW591947] | 0 | 0 | 0 | 0 | 0 | 1 | 15 | 0 | 0 | 9

From publication PMC5540273 (PLoS ONE, 2017)
